The text below walks through data of PubChem BioAssay (EPA / NIEHS).

Results filed as inconclusive are left out. The source made the active and inactive calls. How the source made its calls: active means hit-call score of the fitted dose curve at least 0.9, where 1 is the maximum; inconclusive means response in the unintended direction; inactive means score below 0.9.

Usually AC50 stands for the midpoint of the concentration-response curve, whichever way the signal moves.

Sequence of Tyrosine-protein phosphatase non-receptor type 14 (Homo sapiens) (Q15678 whole entry, looked up): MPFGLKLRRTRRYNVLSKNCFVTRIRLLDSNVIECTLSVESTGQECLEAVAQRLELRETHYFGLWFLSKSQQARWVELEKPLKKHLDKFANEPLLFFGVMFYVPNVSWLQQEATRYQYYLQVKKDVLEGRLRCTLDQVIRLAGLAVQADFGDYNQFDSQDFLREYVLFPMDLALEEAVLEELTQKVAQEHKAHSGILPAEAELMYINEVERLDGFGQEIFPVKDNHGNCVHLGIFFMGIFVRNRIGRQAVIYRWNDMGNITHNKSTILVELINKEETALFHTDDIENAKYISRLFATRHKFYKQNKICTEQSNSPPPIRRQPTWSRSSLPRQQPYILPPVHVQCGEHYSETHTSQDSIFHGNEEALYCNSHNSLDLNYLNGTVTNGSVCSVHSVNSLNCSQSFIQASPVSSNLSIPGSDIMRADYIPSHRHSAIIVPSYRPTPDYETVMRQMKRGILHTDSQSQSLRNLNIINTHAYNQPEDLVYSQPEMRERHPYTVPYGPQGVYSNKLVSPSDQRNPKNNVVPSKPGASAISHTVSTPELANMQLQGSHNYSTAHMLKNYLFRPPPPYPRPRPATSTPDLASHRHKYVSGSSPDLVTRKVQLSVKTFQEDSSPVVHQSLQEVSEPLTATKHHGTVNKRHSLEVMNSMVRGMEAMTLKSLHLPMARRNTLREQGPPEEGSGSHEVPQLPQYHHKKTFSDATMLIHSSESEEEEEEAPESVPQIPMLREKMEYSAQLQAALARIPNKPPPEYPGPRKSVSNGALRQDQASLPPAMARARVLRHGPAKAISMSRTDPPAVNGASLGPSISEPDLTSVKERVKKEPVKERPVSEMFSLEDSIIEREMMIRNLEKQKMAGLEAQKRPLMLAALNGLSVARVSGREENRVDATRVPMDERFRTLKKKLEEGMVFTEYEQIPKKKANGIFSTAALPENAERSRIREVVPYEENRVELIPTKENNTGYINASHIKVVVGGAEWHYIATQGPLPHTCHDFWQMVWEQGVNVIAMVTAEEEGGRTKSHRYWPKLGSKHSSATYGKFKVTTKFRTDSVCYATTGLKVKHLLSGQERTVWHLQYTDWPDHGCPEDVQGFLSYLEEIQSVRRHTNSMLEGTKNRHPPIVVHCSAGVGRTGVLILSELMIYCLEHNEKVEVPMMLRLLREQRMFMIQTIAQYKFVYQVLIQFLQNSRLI

This test addresses Tyrosine-protein phosphatase non-receptor type 14 (Homo sapiens) (UniProt Q15678). In words: NVS_ENZ_hPTPN14: NovaScreen (NVS) Enzymatic Assay for human Protein Tyrosine Phosphatase Non-receptor Type 14 (PTPN14) (AID 2283206). As for the experimental part:
NVS_ENZ_hPTPN14 is a biochemical, single-readout assay that uses extracted gene-proteins in a cell-free assay. Measurements were taken 0.5 hour after chemical dosing in a 384-well plate.NVS_ENZ_hPTPN14 is one of one assay component(s) measured or calculated from the NVS_ENZ_hPTPN14 assay. It is designed to make measurements of enzyme activity, a form of enzyme reporter, as detected with fluorescence intensity signals by Fluorescence and electrophoretic mobility shift technology.Data from the assay component NVS_ENZ_hPTPN14 was analyzed into 1 assay endpoint. This assay endpoint, NVS_ENZ_hPTPN14, was analyzed in the positive analysis fitting direction relative to DMSO as the negative control and baseline of activity. Using a type of enzyme reporter, loss-of-signal activity can be used to understand changes in the enzymatic activity as they relate to the gene PTPN14. Furthermore, this assay endpoint can be referred to as a primary readout, because this assay has produced multiple assay endpoints where this one serves a enzymatic activity function. To generalize the intended target to other relatable targets, this assay endpoint is annotated to the phosphatase intended target family, where the subfamily is non-receptor tyrosine phosphatase.
Binding assays used specific radioligands (tritiated, iodinated) with non-radioactive competitive displacement ligands in agonist or antagonist protocols (as indicated) and various reference compounds and inhibitors to titrate specific binding to receptors and transporters. Most enzyme assays (CYPs, kinases, phosphatases, proteases, HDACs) used recombinant protein and specific substrates (fluorescence mostly, some colorimetric and radioactive) and inhibitors, followed by a biochemical separation of substrate and product. All assays for the biochemical HTS were initially run in duplicate at a single concentration (10 uM for CYP450 assays and 25 uM for all others). Assay-chemical combinations meeting a pre-defined threshold (e.g., 30% inhibition and other criteria defined below) were then run in singleton concentration-response format with maximum concentration of 20 uM for CYPs and 50 uM for all others. Each assay was run with positive and negative controls, and concurrent controls on every plate. The follow-up (secondary) screen tested active chemical-pairs in concentration series, as well as a few additional assays not tested in the primary screen, some selected negative inactives, and several cases re-run in the concentration series for confirmatory purposes.
On to `CSC1=N[C@@](C)(c2ccccc2)C(=O)N1Nc1ccccc1`, for which the molecule was classed as inactive. Same read-out and setting: next, `CN1COCN(Cc2cnc(Cl)s2)C1=N[N+](=O)[O-]`: “inactive”; `CCC(=NOC/C=C/Cl)C1=C(O)CC(C2CCOCC2)CC1=O` (configuration not stated): “inactive”; `O=c1ccc(=O)[nH][nH]1`: “inactive”.

For the molecule `CCNc1nc(Cl)nc(NC(C)(C)C#N)n1`, the result was inactive. On to `CC(C)N(C(=O)SCC(Cl)=C(Cl)Cl)C(C)C`, for which the call was inactive. On the same count and under the same terms, next, `CNC(=O)Oc1cccc2c1OC(C)(C)O2`: “inactive”; `O=C(O)c1cc(Oc2ccc(C(F)(F)F)cc2Cl)ccc1[N+](=O)[O-]`: “inactive”. Regarding `N#CSCSC#N`, the outcome was inactive. The same measure, in the same setting: with `CCCCOC(=O)c1ccccc1C(=O)O` the entry was “inactive”. Still for that read-out and setting: with `Nc1nc(N)nc(NC2CC2)n1` the entry was “inactive”. On to `CN(C)[C@@H]1C(=O)C(C(N)=O)=C(O)[C@@]2(O)C(=O)C3=C(O)c4c(O)cccc4[C@@](C)(O)[C@H]3[C@H](O)[C@@H]12`, for which the AC50 was 26.3 µM (active).
